# Data as given in PubChem BioAssay AID588511 (Johns Hopkins Ion Channel Center, 2011).
# About 3,600 (1.2%) of roughly 310,000 compounds were called active.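 How the source made its calls: active means ratio plate-corrected score three or more library SD toward inhibition, starting fluorescence score within five deviations; inactive means the rest.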 The full list was thinned out, with actives kept by preference.
# Biological target: Anoctamin-1 (Mus musculus) (UniProt Q8BHY3)
# Experiment: blockers of mouse ANO1 Ca-activated Cl channel – cell-based, HTS, primary screen (AID 588511);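 on normalized B-score (activity score, 25-100; higher = stronger inhibition): score derived from kinetic fluorescence span divided by baseline fluorescence per well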
# Settings: HEK293 TMEM16A/YFP iodide influx fluorescence, ionomycin; at 10 µM
# Anoctamin-1 (Mus musculus), sequence (Q8BHY3 whole entry, looked up): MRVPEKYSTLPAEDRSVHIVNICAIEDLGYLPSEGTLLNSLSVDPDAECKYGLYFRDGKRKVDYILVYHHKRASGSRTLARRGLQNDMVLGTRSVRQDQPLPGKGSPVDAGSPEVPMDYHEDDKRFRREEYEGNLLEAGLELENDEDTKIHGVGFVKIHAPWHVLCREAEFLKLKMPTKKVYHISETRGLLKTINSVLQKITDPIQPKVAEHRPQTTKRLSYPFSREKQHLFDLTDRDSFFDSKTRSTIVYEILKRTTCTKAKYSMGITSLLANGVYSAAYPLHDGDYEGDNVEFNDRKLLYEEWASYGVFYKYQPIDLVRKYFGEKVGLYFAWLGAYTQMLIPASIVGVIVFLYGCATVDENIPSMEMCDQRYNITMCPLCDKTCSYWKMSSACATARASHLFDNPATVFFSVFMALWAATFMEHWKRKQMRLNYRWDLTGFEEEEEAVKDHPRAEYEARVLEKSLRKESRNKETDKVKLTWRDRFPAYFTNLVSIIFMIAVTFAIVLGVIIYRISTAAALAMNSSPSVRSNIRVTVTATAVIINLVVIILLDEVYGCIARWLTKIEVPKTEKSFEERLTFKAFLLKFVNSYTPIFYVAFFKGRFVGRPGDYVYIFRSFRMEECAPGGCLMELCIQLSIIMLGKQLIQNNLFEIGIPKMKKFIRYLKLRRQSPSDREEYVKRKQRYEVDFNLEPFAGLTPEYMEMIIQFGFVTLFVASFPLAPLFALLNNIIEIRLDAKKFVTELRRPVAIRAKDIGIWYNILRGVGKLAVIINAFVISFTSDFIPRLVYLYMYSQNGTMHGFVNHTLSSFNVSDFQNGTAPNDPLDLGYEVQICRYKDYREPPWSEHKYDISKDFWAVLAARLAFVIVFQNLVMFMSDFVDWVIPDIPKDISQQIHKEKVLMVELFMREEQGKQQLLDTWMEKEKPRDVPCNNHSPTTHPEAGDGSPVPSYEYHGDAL
row,Compound,"normalized B-score (activity score, 25-100; higher = stronger inhibition)"
1,O=C(N/N=C/c1cccc(OCc2ccccc2)c1)c1ccc(Br)o1,inactive
2,COC(=O)[C@@H]1C[C@@]2(O)[C@H](O)[C@H](O)[C@H](O)C[C@H]2N1Cc1ccc(C(C)(C)C)cc1,inactive
3,Cc1cc(C)c(NC(=O)CN2CCCCCC2)c(C)c1,inactive
4,CNC(=O)c1[nH]cnc1C(=O)N[C@@H](CC(C)C)C(=O)OCc1ccccc1,25 (active)
5,COc1cccc(OC)c1C(=O)Nc1c(C(=O)N2CCN(c3ccccn3)CC2)oc2ccccc12,inactive
6,COc1cc2sc(C)nc2cc1C,inactive
7,CCc1ccc(C2C(C#N)=C(N)N(N3CCOCC3)C3=C2C(=O)CC(C)(C)C3)s1 (stereo not drawn),inactive
8,Oc1ccccc1N1CCN(c2ncnc3sc(-c4ccccc4)cc23)CC1,inactive
9,CSc1nsc(NC(=O)Nc2ccccc2)n1,100 (active)
10,O=C(CC(Cc1ccccc1)C(=O)O)NCCc1ccc2c(c1)OCO2 (stereo not drawn),inactive
11,CC1(C)C=C2[C@H]3CC[C@@H]4[C@@]5(C)CCC(=O)C(C)(C)[C@@H]5CC[C@@]4(C)[C@]3(C)CC[C@@]2(C(=O)O)CC1,100 (active)
12,Cc1ccc(CNC(=O)C2CCCN2C(=O)NCc2ccccc2)cc1 (stereo not drawn),inactive
13,Cc1cc(C=O)c(C)n1-c1ccc(NC2CCCCC2)c([N+](=O)[O-])c1,100 (active)
14,CC1CCN(C(=O)c2cccc(S(=O)(=O)N3CCCc4ccccc43)c2)CC1,inactive
15,CC(Cc1cccs1)NC(=O)c1cccc(Cl)c1 (stereo not drawn),inactive
16,CCOC(=O)CCc1c(C)c(C#N)c2[nH]c3ccccc3n2c1=O,inactive
17,Cc1ccc(Nc2cc(=O)n(C3CCCCC3)c(=O)[nH]2)cc1C,inactive
18,Cc1cc(=O)oc2cc(OCC3CC(c4ccccc4Cl)=NO3)ccc12 (stereo not drawn),inactive
19,CCN(C(=O)Cc1nc(N)n[nH]1)C1(C(=O)Nc2ccccc2)CCCCC1,inactive
20,COc1ccc(CN2CN(C3CCCC3)CSC2=S)cc1,inactive
21,CC1CN(C(=O)c2ccc3c(c2)OCO3)OC(c2ccccc2)O1 (stereo not drawn),inactive
22,O=C(Nc1nc2c(F)cc(F)cc2s1)C1COc2ccccc2O1 (stereo not drawn),inactive
23,CC1=CC2=NC(=O)/C(=C/c3coc4ccccc4c3=O)C(=N)N2O1,inactive
24,CC1CCCCC1NC(=O)CN1CCC(O)(c2ccc3c(c2)OCO3)CC1 (stereo not drawn),inactive
25,Cc1noc(C)c1-c1nc(CSc2ccc(Cl)cc2)no1,inactive
26,CCc1c(C)sc(NC(=O)c2cccs2)c1C(N)=O,inactive
27,CC(C)Nc1nnc(SCC(=O)/C=C2\N(C)c3ccccc3C2(C)C)s1,inactive
28,Cc1ccc(-c2nn(C(C)(C)C)c3ncnc(N)c23)cc1,inactive
